About 83,000 compounds went through this panel and 20% of them were active in at least one assay; those are over-represented in the sample as a whole.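 Cell lines were cultured in 96-well plates, exposed to a single compound concentration, and assessed for percent growth 48 hours later.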 Active and inactive are the calls of the source. How the source made its calls: active means growth percent below 10; inactive means the rest.
Columns and labels:
Experiment in all cases: NCI-60 one-dose screen, 48 h (100 = growth as untreated, 0 = no growth, -100 = all killed)
[1] = test system: HCT-15 colon; settings: 10 µM unless noted
[2] = test system: HT29 colon; settings: 10 µM unless noted
[3] = test system: SNB-75 CNS; settings: 10 µM unless noted
[4] = test system: SNB-19 CNS; settings: 10 µM unless noted
[5] = test system: U251 CNS; settings: 10 µM unless noted
[6] = test system: PC-3 prostate; settings: 10 µM unless noted
[7] = test system: SK-MEL-5 melanoma; settings: 10 µM unless noted
[8] = test system: UACC-62 melanoma; settings: 10 µM unless noted
[9] = test system: LOX IMVI melanoma; settings: 10 µM
[10] = test system: SK-MEL-28 melanoma; settings: 10 µM unless noted
[11] = test system: SK-MEL-2 melanoma; settings: 10 µM unless noted
[12] = test system: EKVX NSCLC; settings: 10 µM unless noted
[13] = test system: SN12C renal; settings: 10 µM unless noted
[14] = test system: UO-31 renal; settings: 10 µM unless noted
[15] = test system: ACHN renal; settings: 10 µM unless noted
[16] = test system: CAKI-1 renal; settings: 10 µM unless noted
[17] = test system: A498 renal; settings: 10 µM unless noted
[18] = test system: MOLT-4 leukemia; settings: 10 µM unless noted
[19] = test system: TK-10 renal; settings: 10 µM unless noted
[20] = test system: CCRF-CEM leukemia; settings: 10 µM unless noted

Measured: growth

CCN1/C(=C/C(C)=C/c2sc3ccc4ccccc4c3[n+]2CC)Sc2ccc3ccccc3c21
active: [1] -81.8% | [2] -80.6% | [3] -94.3% | [4] -96.5% | [5] -94.1% | [6] -84% | [7] -97.6% | [8] -96.6% | [9] -73.9% | [10] -98.3% | [11] -93.5% | [12] -90.8% | [13] -84.9% | [14] -89.8% | [15] -97.2% | [16] -97.9% | [17] -98.3% | [18] -43.6%

CC(C)Nc1ccc(Nc2ccc(NC(C)C)cc2)cc1
inactive: [1] 92.9% | [2] 26.9% | [3] 79.7% | [4] 28.6% | [5] 16.9% | [6] 38.8% | [7] 33.2% | [8] 36.6% | [9] 39.9% | [10] 50.8% | [11] 69.9% | [12] 31.3% | [13] 30.7% | [14] 87% | [19] 62.6% | [15] 70.4% | [16] 94.4% | [17] 84.1% | [20] 58.6% | [18] 30.1%

CCOc1ccc(Nc2nc3c(s2)C(=O)c2ccccc2C3=O)cc1
inactive: [1] 30.4% | [2] 115% | [3] 76.3% | [4] 89.9% | [5] 78.9% | [6] 57.4% | [7] 62.1% | [8] 56.6% | [10] 106% | [11] 101% | [12] 96.4% | [13] 51.3% | [14] 72.9% | [19] 127% | [16] 74.2% | [17] 76.7% | [20] 51.4% | [18] 48.5%
active: [9] -5.52%

O=[N+]([O-])/C(=C/c1ccccc1)c1ccccc1
inactive: [1] 99.6% | [2] 99% | [3] 106% | [4] 110% | [5] 97.4% | [6] 100% | [7] 103% | [8] 108% | [9] 96.3% | [10] 100% | [11] 107% | [13] 103% | [14] 84.4% | [19] 89.5% | [15] 101% | [16] 106% | [17] 107% | [20] 97.5% | [18] 99%

Oc1cc(Cl)ccc1Cc1ccc(Cl)cc1O
inactive: [1] 52% | [2] 102% | [3] 76.8% | [4] 66.1% | [5] 52.7% | [6] 43.5% | [7] 11.7% | [8] 32.2% | [9] 50.6% | [10] 89.3% | [11] 66.1% | [12] 51.2% | [13] 36.2% | [14] 46.4% | [19] 95.6% | [15] 49.4% | [16] 92.9% | [17] 126% | [20] 45.7% | [18] 43.5%

O=S(=O)(O)c1cnccn1
inactive: [1] 103% | [2] 94.7% | [3] 92.9% | [4] 104% | [5] 102% | [6] 82.6% | [7] 104% | [8] 99.4% | [9] 98% | [10] 107% | [11] 102% | [12] 97.4% | [13] 103% | [14] 93.4% | [19] 94% | [15] 104% | [16] 92.3% | [17] 118% | [20] 112% | [18] 101%

NC(=S)N/N=C\c1nccc2c(N)cccc12
inactive: [1] 29.6% | [2] 37.9% | [3] 13.6% | [4] 30.1% | [5] 17.8% | [6] 46.6% | [7] 10.8% | [10] 44.6% | [11] 39.3% | [12] 34.5% | [19] 48% | [17] 12.2%
active: [8] -29% | [9] 5.29% | [13] 8.66% | [14] -8.44% | [15] -7.84% | [16] -23.9% | [20] 8.4% | [18] 3.28%

CCCc1cc(=O)oc2c3c(c4c(c12)OC(C)(C)CC4)OC(C)[C@H](C)[C@@H]3O (stereo partly specified)
inactive: [1] 55.5% | [2] 58.8% | [3] 91.5% | [4] 94.4% | [5] 75.1% | [6] 42.7% | [7] 86.9% | [8] 68.9% | [9] 83.1% | [10] 93.1% | [11] 13.6% | [12] 90% | [14] 34.9% | [19] 139% | [15] 66.1% | [16] 104% | [17] 63% | [20] 84.8% | [18] 54.9%

CC1(C)OC2C(COC(c3ccccc3)(c3ccccc3)c3ccccc3)OC(c3c[nH]c4c(N)ncnc34)C2O1 (stereo unspecified)
active: [18] -7.93%
inactive: [1] 55.3% | [2] 46.4% | [3] 61.9% | [4] 66.1% | [5] 56.7% | [6] 25% | [7] 60.8% | [8] 65.2% | [9] 54.8% | [10] 66.8% | [11] 69.8% | [12] 55.3% | [13] 50.1% | [14] 58.3% | [19] 84.2% | [15] 52.2% | [16] 56.6% | [17] 74.7% | [20] 36.3%

CCN(CC)c1ccc(/C=C\C(=O)c2ccc(NC(C)=O)cc2)cc1
inactive: [1] 45.6% | [2] 39.5% | [4] 61.5% | [5] 41.9% | [6] 71.9% | [7] 97.4% | [8] 78.5% | [9] 74.1% | [10] 82% | [11] 76.8% | [12] 79.1% | [13] 48.9% | [19] 92.4% | [15] 61.4% | [16] 54.9% | [17] 71.6% | [20] 82.9%
active: [3] -0.746%

Cc1cccc2c(N)c3ccccc3nc12
inactive: [4] 27.5%
active: [1] -8.39% | [2] -7.57% | [3] 2.93% | [5] -17.6% | [6] -18.7% | [7] -77.2% | [8] -57.6% | [9] -57.3% | [10] -41.1% | [11] -28.5% | [12] 1.94% | [13] -9.63% | [14] -53.9% | [19] -5.29% | [15] -18.6% | [16] -21.9% | [17] -46.5% | [20] 6.63% | [18] 2.71%

O=C1C=CC(=O)N1c1cc(Cl)c(Cl)cc1Cl
inactive: [1] 113% | [2] 101% | [3] 82.1% | [4] 108% | [5] 101% | [6] 100% | [7] 111% | [8] 105% | [9] 97.9% | [10] 107% | [11] 87.2% | [13] 104% | [14] 76.7% | [19] 106% | [15] 96% | [16] 103% | [17] 105% | [20] 37.5% | [18] 95.5%

CN(C)c1ccc(C(C#N)(c2ccccc2)c2ccc(N(C)C)cc2)cc1
active: [5] 7.62%
inactive: [1] 71.8% | [2] 14.6% | [3] 57.1% | [4] 63.7% | [6] 69.4% | [7] 81.6% | [8] 70.5% | [9] 51.1% | [10] 60.2% | [11] 85.2% | [13] 14.4% | [14] 53% | [19] 71.8% | [15] 49.3% | [16] 79.4% | [20] 69.3% | [18] 68.5%

O=C(c1ccccc1)c1ccc(O)c2ncccc12
inactive: [1] 25.7% | [2] 96.1% | [3] 58.7% | [4] 38.4% | [5] 28.4% | [6] 32.2% | [7] 26.8% | [8] 33.9% | [9] 31.4% | [10] 68% | [11] 43% | [12] 51.1% | [13] 31.6% | [19] 83.1% | [15] 18.5% | [17] 53.1% | [20] 29.5% | [18] 21.2%
active: [16] 8.47%

COc1cc2c(c(OC)c1OC)-c1ccc(NCc3ccccc3)c(=O)cc1[C@@H](NC(C)=O)CC2
active: [2] -8.12% | [7] -25% | [17] -17.3% | [18] 3.29%
inactive: [1] 11.5% | [3] 32.9% | [4] 64.2% | [5] 19% | [6] 21.8% | [8] 24.9% | [9] 21.2% | [10] 42.2% | [11] 19.2% | [13] 20.3% | [14] 34.4% | [19] 26% | [15] 28.8% | [16] 28.8% | [20] 10.1%

O=C(O)c1ccc2c(c1)C(=O)c1ccccc1C2=O
inactive: [1] 106% | [2] 108% | [3] 91.6% | [4] 104% | [5] 98.9% | [6] 96.5% | [7] 97.5% | [8] 94.9% | [9] 96.1% | [10] 111% | [11] 105% | [12] 102% | [13] 94.6% | [14] 87% | [19] 105% | [15] 103% | [16] 96.4% | [17] 71.8% | [20] 108% | [18] 94.4%

S=C=Nc1ccc(N2CCOCC2)cc1
inactive: [1] 90.5% | [2] 86.3% | [3] 66.4% | [4] 91.8% | [5] 97.6% | [6] 90.1% | [7] 98.2% | [8] 82.1% | [9] 92.4% | [10] 92.5% | [11] 97.8% | [12] 91.7% | [14] 84.5% | [15] 96.1% | [16] 95.9% | [17] 96.5% | [20] 80.6% | [18] 92.5%

Reference: PubChem BioAssay (NCI)
